PubChem BioAssay AID1159580 (chemical genetic matrix, 2015)
“And” between values parts separate entries of the source, which are not always exact repeats. Equal values may be shown once. The campaign covered roughly 5,500 compounds. About 2,000 (36%) were called active. About 18% were inconclusive and are not listed. Rule as the data show it: active = normalized growth mostly below about 0.91 (no sharp cut-off); inconclusive = no clear call, values can overlap the other calls; inactive = mostly above about 0.92. The list shows a part of the results.

Experiment: chemical genetic growth profiling, strain panel (AID 1159580);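 also: tested at 20 µM; growth read once vehicle control cultures reached saturation at 30 °C; 1 = growth at the plate median or of vehicle wells; lower values mean less growth of the strain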
Details: S. cerevisiae deletion strains, growth OD

Measured: normalized growth

C[C@H](CCC(=O)O)[C@H]1CCC2C3C(=O)CC4CC(=O)CC[C@]4(C)C3CC(=O)[C@@]21C (some centres not stated)
inactive: locus YAL021C, strain ccr4, stronger effect = lower value 0.908 | locus YAL026C, strain drs2, stronger effect = lower value 0.99 | locus YAL030W, strain snc1, stronger effect = lower value 0.963 | locus YBL061C, strain skt5, stronger effect = lower value 0.99 | locus YBR009C, strain hhf1, stronger effect = lower value 0.992 | locus YBR021W, strain FUR4, stronger effect = lower value 1.01 | locus YBR023C, strain chs3, stronger effect = lower value 0.987 | locus YBR171W, strain sec66, stronger effect = lower value 0.956 | locus YBR229C, strain ROT2, stronger effect = lower value 1.01 | locus YBR231C, strain swc5, stronger effect = lower value 0.967 | locus YBR279W, strain paf1, stronger effect = lower value 0.994 | locus YCL011C, strain gbp2, stronger effect = lower value 0.991 | locus YCL016C, strain dcc1, stronger effect = lower value 1.02 | locus YCL029C, strain bik1, stronger effect = lower value 1.01 | locus YCL061C, strain MRC1, stronger effect = lower value 0.972 | locus YCL069W, strain vba3, stronger effect = lower value 0.978 | locus YCR088W, strain abp1, stronger effect = lower value 0.987 | locus YDL005C, strain med2, stronger effect = lower value 0.952 | locus YDL035C, strain GPR1, stronger effect = lower value 1.02 | locus YDL040C, strain nat1, stronger effect = lower value 0.976 | locus YDL074C, strain BRE1, stronger effect = lower value 1 | locus YDL101C, strain DUN1, stronger effect = lower value 1.01 | locus YDL134C, strain PPH21, stronger effect = lower value 1.02 | locus YDL185W, strain tfp1, stronger effect = lower value 1.01 | locus YDL192W, strain arf1, stronger effect = lower value 1 | locus YDR001C, strain nth1, stronger effect = lower value 0.969 | locus YDR069C, strain doa4, stronger effect = lower value 0.951 | locus YDR101C, strain arx1, stronger effect = lower value 1.02 | locus YDR137W, strain rgp1, stronger effect = lower value 0.999 | locus YDR159W, strain sac3, stronger effect = lower value 0.937 | locus YDR162C, strain NBP2, stronger effect = lower value 1.02 | locus YDR195W, strain ref2 0.937 | locus YDR297W, strain sur2, stronger effect = lower value 0.981 | locus YDR318W, strain mcm21, stronger effect = lower value 1 | locus YDR334W, strain swr1, stronger effect = lower value 0.957 | locus YDR335W, strain msn5, stronger effect = lower value 0.978 | locus YDR388W, stronger effect = lower value 1 | locus YDR392W, strain spt3, stronger effect = lower value 1.06 | locus YDR502C, strain sam2, stronger effect = lower value 0.998 | locus YEL003W, strain gim4, stronger effect = lower value 0.979 | locus YEL037C, strain rad23, stronger effect = lower value 0.983 | locus YEL061C, strain CIN8 (second series), stronger effect = lower value 0.962 | locus YEL061C, strain CIN8, stronger effect = lower value 1.01 | locus YER015W, strain faa2, stronger effect = lower value 0.991 | locus YER016W, strain bim1, stronger effect = lower value 1.04 | locus YER110C, stronger effect = lower value 1.01 | locus YER111C, strain swi4, stronger effect = lower value 0.974 | locus YER155C, strain BEM2 (second series), stronger effect = lower value 0.961 | locus YER155C, strain BEM2, stronger effect = lower value 1 | locus YER167W, strain BCK2, stronger effect = lower value 1.01 | locus YFR010W, strain ubp6, stronger effect = lower value 0.965 | locus YGL078C, strain dbp3, stronger effect = lower value 1.01 | locus YGL086W, strain mad1, stronger effect = lower value 1.01 | locus YGL167C, strain pmr1, stronger effect = lower value 0.947 | locus YGL173C, strain kem1, stronger effect = lower value 0.962 | locus YGL227W, strain vid30, stronger effect = lower value 0.97 | locus YGL240W, strain doc1, stronger effect = lower value 0.948 | locus YGL248W, strain PDE1, stronger effect = lower value 1 | locus YGL253W, strain hxk2, stronger effect = lower value 1 | locus YGR135W, strain pre9, stronger effect = lower value 0.994 | locus YGR252W, strain gcn5, stronger effect = lower value 0.972 | locus YHR013C, strain ard1, stronger effect = lower value 1 | locus YHR027C, strain rpn1, stronger effect = lower value 0.988 | locus YHR030C, strain SLT2, stronger effect = lower value 1.01 and 1.03 | locus YHR079C, strain IRE1 (second series), stronger effect = lower value 0.997 | locus YHR079C, strain IRE1, stronger effect = lower value 1 | locus YHR094C, strain hxt1, stronger effect = lower value 1.01 | locus YHR129C, strain ARP1, stronger effect = lower value 1.01 | locus YHR142W, strain chs7, stronger effect = lower value 0.957 | locus YHR200W, strain rpn10, stronger effect = lower value 1 | locus YIL066C, strain RNR3, stronger effect = lower value 1.02 | locus YIL073C, strain SPO22, stronger effect = lower value 1.01 | locus YIL125W, strain kgd1, stronger effect = lower value 1.01 | locus YIR030C, strain dcg1, stronger effect = lower value 1.01 | locus YJL092W, strain hpr5, stronger effect = lower value 0.971 | locus YJL095W, strain BCK1 (second series), stronger effect = lower value 0.969 | locus YJL095W, strain BCK1, stronger effect = lower value 1 and 1.02 | locus YJL115W, strain asf1, stronger effect = lower value 0.978 | locus YJL129C, strain trk1, stronger effect = lower value 0.962 | locus YJL134W, strain LCB3, stronger effect = lower value 1.01 | locus YJL154C, strain vps35, stronger effect = lower value 0.958 | locus YJL164C, strain tpk1, stronger effect = lower value 1.01 | locus YJL166W, strain qcr8, stronger effect = lower value 0.916 | locus YJL168C, strain set2, stronger effect = lower value 1 | locus YJL187C, strain SWE1 (second series), stronger effect = lower value 1.01 | locus YJR043C, strain POL32, stronger effect = lower value 1.01 | locus YJR066W, strain TOR1, stronger effect = lower value 0.971 | locus YJR075W, strain HOC1, stronger effect = lower value 1.02 | locus YKL009W, strain mrt4, stronger effect = lower value 0.992 | locus YKL068W, stronger effect = lower value 1.01 | locus YKL085W, strain MDH1 (second series), stronger effect = lower value 1.02 | locus YKL085W, strain MDH1, stronger effect = lower value 1.02 | locus YKL160W, strain elf1, stronger effect = lower value 0.985 | locus YKR001C, strain vps1, stronger effect = lower value 1.01 | locus YKR026C, strain gcn3, stronger effect = lower value 0.972 | locus YLL001W, strain dnm1, stronger effect = lower value 0.923 | locus YLL026W, stronger effect = lower value 0.987 | locus YLL041C, strain sdh2, stronger effect = lower value 0.978 | locus YLR027C, strain aat2, stronger effect = lower value 0.993 | locus YLR039C, strain RIC1, stronger effect = lower value 0.955 | locus YLR058C, strain SHM2, stronger effect = lower value 1.01 | locus YLR102C, strain apc9, stronger effect = lower value 0.999 | locus YLR113W, strain HOG1, stronger effect = lower value 1.03 | locus YLR221C, strain rsa3, stronger effect = lower value 1.04 | locus YLR258W, strain gsy2, stronger effect = lower value 0.982 | locus YLR262C, strain YPT6 (second series), stronger effect = lower value 0.926 | locus YLR262C, strain YPT6, stronger effect = lower value 1.05 | locus YLR268W, strain sec22, stronger effect = lower value 1 | locus YLR320W, strain mms22, stronger effect = lower value 1 | locus YLR330W, strain CHS5, stronger effect = lower value 1.01 | locus YLR342W, strain FKS1 (second series), stronger effect = lower value 1 | locus YLR342W, strain FKS1, stronger effect = lower value 0.972 | locus YLR357W, strain rsc2, stronger effect = lower value 0.917 | locus YLR370C, strain arc18, stronger effect = lower value 0.987 | locus YLR371W, strain rom2, stronger effect = lower value 1 | locus YLR384C, strain iki3, stronger effect = lower value 0.976 | locus YLR418C, strain cdc73, stronger effect = lower value 0.981 | locus YML016C, strain PPZ1, stronger effect = lower value 1.01 | locus YML032C, strain rad52, stronger effect = lower value 0.994 | locus YML120C, strain ndi1, stronger effect = lower value 0.967 | locus YML124C, strain tub3, stronger effect = lower value 0.995 | locus YMR058W, strain fet3, stronger effect = lower value 0.976 | locus YMR078C, strain ctf18, stronger effect = lower value 1.01 | locus YMR125W, strain sto1, stronger effect = lower value 0.93 | locus YMR129W, stronger effect = lower value 0.993 | locus YMR205C, strain PFK2, stronger effect = lower value 0.953 | locus YMR223W, strain ubp8, stronger effect = lower value 1 | locus YMR307W, strain GAS1, stronger effect = lower value 1.05 | locus YNL067W, strain RPL9B, stronger effect = lower value 1.01 | locus YNL071W, strain lat1, stronger effect = lower value 0.975 | locus YNL153C, strain GIM3, stronger effect = lower value 0.996 | locus YNL183C, strain NPR1, stronger effect = lower value 0.982 | locus YNL209W, strain ssb2, stronger effect = lower value 0.99 | locus YNL233W, strain BNI4, stronger effect = lower value 1.01 | locus YNL248C, strain rpa49, stronger effect = lower value 1 | locus YNL250W, strain rad50, stronger effect = lower value 0.995 | locus YNL271C, strain bni1, stronger effect = lower value 0.996 | locus YNL298W, strain CLA4, stronger effect = lower value 1 | locus YNL307C, strain MCK1, stronger effect = lower value 1 | locus YNL322C, strain KRE1 (second series), stronger effect = lower value 0.975 | locus YNL322C, strain KRE1, stronger effect = lower value 1.02 | locus YNR049C, strain mso1, stronger effect = lower value 0.983 | locus YNR052C, strain pop2, stronger effect = lower value 1 | locus YOL012C, strain htz1 1.17 | locus YOL147C, strain pex11, stronger effect = lower value 1.01 | locus YOR001W, strain rrp6, stronger effect = lower value 0.965 | locus YOR061W, strain CKA2, stronger effect = lower value 1.01 | locus YOR069W, strain VPS5, stronger effect = lower value 1.01 | locus YOR070C, strain gyp1, stronger effect = lower value 0.995 | locus YOR080W, strain dia2, stronger effect = lower value 0.947 | locus YOR083W, strain WHI5, stronger effect = lower value 0.964 | locus YOR106W, strain vam3, stronger effect = lower value 0.924 | locus YOR136W, strain idh2, stronger effect = lower value 1 | locus YOR144C, strain elg1, stronger effect = lower value 1.01 | locus YOR184W, strain ser1, stronger effect = lower value 0.999 | locus YOR231W, strain MKK1, stronger effect = lower value 1.03 | locus YOR265W, strain rbl2, stronger effect = lower value 0.971 | locus YOR270C, strain vph1, stronger effect = lower value 0.988 | locus YOR290C, strain snf2, stronger effect = lower value 1.02 | locus YOR316C, strain cot1, stronger effect = lower value 1.01 | locus YPL051W, strain arl3, stronger effect = lower value 1.02 | locus YPL055C, strain LGE1, stronger effect = lower value 1.02 | locus YPL078C, strain atp4, stronger effect = lower value 0.929 | locus YPL106C, strain sse1, stronger effect = lower value 0.94 | locus YPL240C, strain hsp82, stronger effect = lower value 0.989 | locus YPL256C, strain CLN2, stronger effect = lower value 1.04 | locus YPR119W, strain clb2, stronger effect = lower value 1.01 | locus YPR141C, strain kar3, stronger effect = lower value 1.01 | locus YPR163C, strain tif3, stronger effect = lower value 1 | locus YPR167C, strain met16, stronger effect = lower value 1 | strain wtn01, stronger effect = lower value 0.988
active: locus YMR231W, strain pep5, stronger effect = lower value 0.906
